Measurements taken from PubChem BioAssay (Tox21).
Results filed as inconclusive are left out. A number with no mark means an inactive call. Calls of active or inactive are those of the source. The call rests on the fitted dose curve.

Test: qHTS assay to identify small molecule agonists of the AP-1 signaling pathway - cell viability counter screen (AID 1159525); further: nearly all actives have a fitted effect of over 55% in size
Conditions: ME-180 (cervical carcinoma) AP-1-bla cells viability, ATP luminescence, 5 h; series mostly up to 76.8 µM; viability change, negative = cytotoxic: at the top concentration
From the text: National Center for Advancing Translational Sciences [NCATS]
NIH Chemical Genomics Center [NCGC]
U.S. Environmental Protection Agency [EPA]
National Institutes of Environmental Health Sciences [NIEHS]
National Toxicology Program [NTP]
U.S. Food and Drug Administration [FDA]
Activator protein-1 (AP-1), a transcription factor, plays an important role in tumor genesis by regulating genes involved in cell proliferation, differentiation, apoptosis, and angiogenesis. AP-1 activity is induced by a complex network of signaling pathways that involves extracellular signals, such as growth factors. The AP-1 protein complex formed from c-Fos and c-Jun binding to the AP-1 response element results in transcriptional activation of genes containing such elements within their promoter.
Low molecular weight molecules have been discovered and developed to modulate various components of these signaling pathways, for example, MAP kinase inhibitors. However, many points of pathway modulation remain untested due to the lack of chemical probes making this signaling locus of general interest.
Using a beta-lactamase reporter-gene under control of the AP-1 response element, a cell-based assay [CellSensor(TM) AP-1-bla ME-180 developed by Invitrogen Corp.] was used to measure EGF-induced signaling. The Tox21 10K library compounds were measured for their ability to positively modulate the action of EC50 EGF on reporter gene activity. Compounds were screened in a 15-pt titration series in 1536-well format. The cytotoxicity of the Tox21 compound library against this cell line was tested in parallel by measuring the intra cellular ATP content in the same wells.
Tox21 Assay Protocol Summary:
2500 cells/5uL in Opti-MEM medium containing 0.5% dialyzed FBS, 0.1 mM NEAA, 1 mM sodium pyruvate and 10 mM HEPES was dispensed into 1536-well black wall/clear bottom plates using a Multidrop dispenser and cells were cultured at 37 degrees Celsius overnight. Next day 23 nL of compounds dissolved in DMSO, positive controls or DMSO were delivered to each well using a pin tool. The plates were incubated at 37 degrees Celsius for 5 hours. 1 uL of LiveBLAzerTM B/G FRET substrate (Solution A+B+C+D) was added to each well using a Flying Reagent Dispenser. After incubated at room temperature for 2.5 hours the plates were measured on an EnVision plate reader at Excitation 405nm, Emission1=460nm and Emission 2=530nm. The %Activity was determined from the ratio of 460nm/530nm.
After the plates were read for Beta-Lactamase assay on Envision; 3 ul Cell Titer Glo (Promega) was added to measure the cytotoxicity and the plates were then incubated at RT in dark for 30 min. The luminescence was read on ViewLux (Perkin Elmer, Shelton, CT) using 6 sec exposure. ViewLux data was expressed as relative luminescence units.
For primary data analysis, raw plate reads for each titration point were first normalized relative to […] EGF control (100%) and DMSO only wells (basal, 0%).
For primary data analysis for viability assay, raw plate reads for each titration point were first normalized Tetra n-octyl ammonium bromide control (-100%) and DMSO (control, 100%).
Potency means the concentration at half of the fitted maximal effect.

Structure (SMILES)	viability change, negative = cytotoxic	Potency
Clc1cc(Cl)nc(Cl)n1	1.95%	
CN(C)CCN1C(=O)c2ccccc2N(C)c2ccccc21	5.59% [at 35.3 µM]	
CN(C)CCC=C1c2ccccc2C=Cc2ccccc21	0.0856% [at 35.3 µM]	
O=c1[nH]ncc2ccccc12	0.0128%	
Cc1ccccc1S	7.28% [at 35.3 µM]	
CCC1(CO)COCOC1	8.84%	
C=C/C(C)=C/C/C=C(\C)CCC=C(C)C	-9.24%	
Cc1[nH]cnc1CN1CCc2c(c3ccccc3n2C)C1=O	1.47% [at 35.3 µM]	
CC(C)Nc1cccnc1N1CCN(C(=O)c2cc3cc(NS(C)(=O)=O)ccc3[nH]2)CC1	-7.2% [at 35.3 µM]	
c1ccc2c(c1)CCc1ccccc1N2	-22% [at 35.3 µM]	
NC1[C@H]2CN(c3nc4c(cc3F)c(=O)c(C(=O)O)cn4-c3ccc(F)cc3F)C[C@@H]12 (stereo not given in full)	2.87% [at 35.3 µM]	
OCCOCC#CCOCCO	3.3%	
O=C1c2ccccc2C(=O)c2c(O)c(O)cc(O)c21	-8.25%	
CC(C)=CCC/C(C)=C/CC/C(C)=C/CCC(=O)OC/C=C(\C)CCC=C(C)C	1.56% [at 35.3 µM]	
CN1C(=O)N(c2ccccc2Br)Cc2cnc(Nc3ccc4c(c3)OCC(CO)O4)nc21 (stereo not given)	-2.54%	
CCC(C)COC(C)=O (stereo not given)	-0.402%	
CCCCC(CC)COP(=O)(O)O (stereo not given)	-12.6%	
CC(O)c1ccccc1 (stereo not given)	-9.17%	
OC1(c2ccccc2)CCNCC1	1.35% [at 35.3 µM]	
Cc1ccc(OC(=O)c2ccccc2O)cc1	3.88%	

Structure (SMILES)	viability change, negative = cytotoxic	Potency
CC1(C)O[C@@H]2C[C@H]3[C@@H]4C[C@H](F)C5=CC(=O)C=C[C@]5(C)[C@H]4[C@@H](O)C[C@]3(C)[C@]2(C(=O)CO)O1	2.21% [at 35.3 µM]	
CCOC(=O)c1ccc(OCCN2C[C@H](O)[C@@H](O)[C@H](O)[C@H]2CO)cc1	10.8% [at 35.3 µM]	
C=CCc1ccccc1OCC(O)CNC(C)C (stereo not given)	3.43% [at 35.3 µM]	
OC(CCN1CCCC1)(c1ccccc1)C1CCCCC1 (stereo not given)	0.841% [at 35.3 µM]	
C[C@H]1c2cccc(O)c2C(O)=C2C(=O)[C@]3(O)C(O)=C(C(N)=O)C(=O)[C@@H](N(C)C)[C@@H]3[C@@H](O)[C@@H]21	2.29% [at 35.3 µM]	
CCCCCC[C@@H](O)C/C=C\CCCCCCCC(=O)OCC(O)CO (stereo not given in full)	-2.75%	
Oc1cc2c(cc1O)[C@H]1c3ccc(O)c(O)c3OC[C@@]1(O)C2	14%	
FC(F)(F)c1ccccc1Cl	-0.952%	
CCCCN(CCCC)C(C(N)=O)c1ccc(OC)cc1 (stereo not given)	7.05% [at 35.3 µM]	
Cc1ccco1	-0.0634%	
Cc1cccc(O)c1N		44.1 µM (active)
CC(C)=CCC/C(C)=C/CC/C(C)=C/C(=O)OCC(=O)[C@@]1(O)CC[C@H]2[C@@H]3CCC4=CC(=O)C=C[C@]4(C)[C@H]3[C@@H](O)C[C@@]21C	8.52% [at 35.3 µM]	
O=C(CCc1ccc(O)cc1)c1c(O)cc(O)cc1O	10.2%	
COc1cc(N)c(Cl)cc1C(=O)NC1CCN(CCCOc2ccc(F)cc2)CC1OC (stereo not given)	-7.45% [at 35.3 µM]	
C[C@@H]1CC(=O)NN=C1c1ccc(NN=C(C#N)C#N)cc1		inactive
O=Cc1c2ccccc2c(Cl)c2ccccc12	1.36% [at 35.3 µM]	
CN1CCCC(CC2c3ccccc3Sc3ccccc32)C1 (stereo not given)	4.2% [at 35.3 µM]	
CCCCCC[C@@H](O)C/C=C\CCCCCCCC(=O)O	-5.46%	
CC(C)C=O	0.49%	
CC1(C)[C@H](C(=O)O)N2C(=O)C[C@H]2S1(=O)=O	-2.72% [at 35.3 µM]	
